Most compounds without a hit are left out; they make up all but 1.5% or so of the library.
USP1 inh = blocks the human USP1/UAF1 deubiquitinase complex. recombinant USP1/UAF1, Ub-Rhodamine cleavage fluorescence. Potency, µM (top dose mostly 57.1 µM), actives largely listed as inhibitors. 390,000 compounds, 0.23% hits. AID 743255; note: nearly all actives have a fitted effect of over 60% in size
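In this screen, compounds sit with the deubiquitinase complex (1nM) for 15 min at room temperature before Ub-Rho is added at 150nM final. Fluorescence rise is then followed for 6 reads every 60 seconds.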
TrxR1 substrate = is turned over as a substrate by rat TrxR1 | purified TrxR1 substrate turnover, NADPH consumption readout | O89049 | 390,000 compounds, 0.01% hits | Potency, µM (top dose mostly 114 µM); note: nearly all actives have a fitted effect of over 50% in size
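Rat TrxR1, dispensed at 90 nM, was prereduced with 400 uM NADPH (final) for 5 min at ~22 deg C, then incubated with compound 15 min before 400 uM selenite. A first-read NADPH fluorescence drop versus no-compound background flagged substrates.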
Coupling enz = counter-screen for Giardia aldolase inhibitors: coupling enzyme system | coupling enzyme system counterscreen, AmpLite Red fluorescence | AID 2472 | 290,000 compounds, 0.67% hits | activity change, negative = inhibition, % at 58.2 µM, hits read low; in the data active = activity change below about -30%
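Counterscreen of the coupled detection system alone, without aldolase: glyceraldehyde-3-phosphate coupling enzymes plus AmpLite Red readout. Compounds at 57.5 uM final, 10 min RT preincubation, 20 min RT reaction, fluorescence 525/598 nm.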
GALK inh = inhibitors of human galactokinase; Purified GALK, Kinase-Glo residual ATP luminescence; Potency, µM (top dose mostly 57.5 µM), usual class: inhibitors; 270,000 compounds, 0.007% hits; AID 1868
Target sequence (P51570 whole entry, looked up): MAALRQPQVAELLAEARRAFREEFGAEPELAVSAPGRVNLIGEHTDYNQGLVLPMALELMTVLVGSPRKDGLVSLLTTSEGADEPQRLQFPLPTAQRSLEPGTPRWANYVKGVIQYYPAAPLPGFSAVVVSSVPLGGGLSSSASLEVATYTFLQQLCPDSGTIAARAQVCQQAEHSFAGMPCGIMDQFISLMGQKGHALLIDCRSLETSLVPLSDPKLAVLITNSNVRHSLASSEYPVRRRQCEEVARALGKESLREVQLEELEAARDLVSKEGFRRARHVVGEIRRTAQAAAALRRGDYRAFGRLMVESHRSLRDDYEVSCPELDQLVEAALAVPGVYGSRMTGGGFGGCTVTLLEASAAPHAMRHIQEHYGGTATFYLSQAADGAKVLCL
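Kinase-Glo Plus luminescence measured ATP left after a 1 h room-temperature reaction. The reaction used 5 nM GALK, 100 uM galactose and 35 uM ATP at pH 8.0 (20 mM HEPES, 5 mM MgCl2, 60 mM NaCl, 1 mM DTT, 0.01% BSA).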
rTrxR1 inhibitor = rat TrxR1 inhibition. recombinant rTrxR1, NADPH fluorescence consumption, selenite substrate. Potency, µM (highest dose often 114 µM), hits mostly inhibitors. 390,000 compounds, 1% hits. AID 588453; note: nearly all actives have a fitted effect of over 65% in size
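Rat TrxR1 (90 nM in the dispensed reagent) was pre-reduced with 400 uM NADPH for 5 min at room temperature, then incubated with compound for 15 min. After 400 uM selenite was added, NADPH fluorescence (Ex 340/Em 450 nm) was followed for 8 min.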
Hits are given with their value; . = inactive; ? = inconclusive; / = not tested or not shown; [ ] = another dose, or the depositor's remark. Unless noted, calls come from the whole dose curve; as a rule, active = well fitted curve in the direction sought with a large enough effect; inconclusive = small, poorly fitted or top-dose-only effect, or another doubt; inactive = no such curve, though single readings can be large; an effect the other way counts as inactive or inconclusive.

SMILES	USP1 inh	TrxR1 substrate	Coupling enz	GALK inh	rTrxR1 inhibitor
COc1ccc(/C=N\Nc2ccc([N+](=O)[O-])cc2[N+](=O)[O-])c(C(=O)O)c1OC	.	.	.	.	50µM
N#Cc1c([N+](=O)[O-])cc([N+](=O)[O-])cc1S(=O)(=O)Cc1ccccc1	.	?	/	/	0.71µM
COc1cccc2c1C(=O)c1c(O)c3c(c(O)c1C2=O)C[C@@](O)(C(=O)CO)C[C@@H]3O[C@H]1C[C@H](N)[C@@H](O)[C@H](C)O1	28µM	.	/	/	.
Cc1cc(C)c(S(=O)(=O)/N=C2/C=C(Sc3ncn[nH]3)C(=O)c3ccccc32)cc1C	1.3µM	14µM	-96	.	?
O=C(/C=C/c1ccc(Cl)cc1)c1ccc([N+](=O)[O-])o1	?	.	/	/	5.01µM
O=C(NC1CCCC1)C(c1ccc(F)cc1)N(Cc1ccc(F)cc1)C(=O)CCl (stereo not given)	.	.	.	.	40µM
O=C(c1ccccc1)N1CCN(c2ccc(NCc3ccc4c(c3)OCO4)cc2)CC1	.	.	.	.	.
Cc1ccc(-c2nc3ccccn3c2Nc2ccccc2C)o1	/	.	/	/	?
COc1ccccc1/C=N/Nc1cc(N(C)C)nc(N(C)C)n1	.	.	-31.2	.	.
COCCNC(=O)c1c(N)n(-c2cccc(C)c2)c2nc3ccccc3nc12	.	.	-38	.	.
CCCCCCC(=O)N(O)C1CC(=O)N(c2ccc(C)cc2)C1=O (stereo not given)	.	.	.	.	16µM
O=C(NC(=C(Cl)Cl)S(=O)(=O)c1ccc(Cl)cc1)c1ccccc1	.	.	.	/	44.7µM
CN(C)c1ccc(CC2CCc3ccccc32)cc1 (stereo not given)	/	.	/	/	.
CCc1ccc(NC(=O)c2nc(SCc3ccccc3F)ncc2Cl)cc1	/	.	/	/	.
Cc1cc(C)cc(C(=O)N2CC(=O)Nc3ccccc32)c1	.	.	.	.	.
OC(C1=C/C(=C\c2ccncc2)c2ccccc21)c1ccncc1 (stereo not given)	/	.	/	/	.
CC(Cl)C(=O)NC(=O)NC12CC3CC(CC(C3)C1)C2 (stereo not given)	.	.	.	.	.
O=Cc1ccc(/C=C2\C=Cc3ccccc32)cc1	/	.	/	/	.
CC1=C(C#N)C(=O)N(C2CCS(=O)(=O)C2)C(=O)/C1=C\c1ccco1 (stereo not given)	/	/	-30.6	/	/
Nc1ccc2c(c1)C=C/C2=C\c1ccccc1	/	.	/	/	.
C=CC1=C2C=C(C3CC3)N(C3CCCCC3)C=C2C(=O)C(C)(OC(=O)c2ccco2)C1=O (stereo not given)	/	/	-43	/	/
COc1ccc(C2Nc3ccccc3C(=O)N2Cc2ccccc2)cc1COc1ccccc1F (stereo not given)	/	.	/	/	.
CC1COC2=C1C(=O)C(=O)c1c2ccc2c1CCCC2(C)C (stereo not given)	/	/	-36.3	/	/
Cc1ccc(C(=O)N/C(=C\c2ccc(-c3ccccc3[N+](=O)[O-])o2)C(=O)NCCCN2CCOCC2)cc1	?	.	/	.	40µM
O=C1/C(=C/C=C/c2ccccc2)Oc2c1ccc(O)c2CN1CCN(CCO)CC1	?	.	.	.	?
SMILES	USP1 inh	TrxR1 substrate	Coupling enz	GALK inh	rTrxR1 inhibitor
Cc1ccc(-c2[nH]ncc2CNCc2ccc(CN(C)C)cc2)cc1	/	.	/	/	.
CCC(C)(C(=O)NC1CCCC1)N(Cc1cccs1)C(=O)c1ccccn1 (stereo not given)	.	.	-38	.	.
CC(C)(C)c1cc(CN2CCCCC2)cc(C(C)(C)C)c1O	/	/	-56.3	.	/
COC(=O)c1ccc(N)cc1O	.	.	.	.	.
CC1CCN(C(=O)c2ccc3c(c2)C(=O)c2ccccc2-3)CC1	.	/	/	/	/
Cn1ccnc1Sc1ccc(C=O)cc1[N+](=O)[O-]	.	.	.	.	.
O=S(=O)(c1ccc2ncsc2c1)N1CCN(c2nc(-c3cccs3)nc3ccccc23)CC1	/	.	/	/	.
COCCCNc1c2c3c(cccc3[nH]c1=O)C(=O)c1ccccc1-2	4.5µM	.	.	.	.
CCOc1cc(CNc2ccc(O)cc2)ccc1OCc1ccc(Cl)cc1	?	.	/	/	50.1µM
CC(O)c1cccc2cc(C(O)CNC(C)(C)C)oc12 (stereo not given)	/	/	.	/	/
NS(=O)(=O)c1ccc2c(c1)C1C=CCC1C(C1CC=CCC1)N2 (stereo not given)	.	.	.	.	40µM
Cc1coc2c1C(=O)C(=O)c1c-2ccc2c(C)cccc12	28.2µM	.	-55.0	.	?
CCOC(=O)C1CCN(C(=O)c2c(C)oc3c2C(=O)c2ccccc2C3=O)CC1	?	.	-46.7	/	.
O=C1C2=CC[C@@H]3C(=O)N(c4ccc(F)cc4F)C(=O)[C@H]3[C@H]2[C@H](O)[C@H]2O[C@H]12	/	/	.	/	/
CCCN1CNc2c(c(=O)[nH]c(=S)n2CCc2cc(OC)cc(OC)c2)C1	/	.	/	/	.
